# Assay results reported in PubChem BioAssay (EPA / NIEHS).
# Activity calls are given as the source filed them. Rule for the calls: active = hit-call score of the fitted dose curve at least 0.9, where 1 is the maximum; inactive = score below 0.9.
# How the values were obtained:
# Settings in all cases: mRNA level, 48 h; actives raise or lower the signal
# [1] = read-out: growth arrest and DNA damage 45 (GADD45A), GADD45A (gene 1647); assay: LTEA_HepaRG_GADD45A: Life Technologies and Expression Analysis (LTEA) Assay for growth arrest and DNA damage 45 (GADD45A) using HepaRG (AID 2283458)
# Summary of the method: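 Eight-point concentration-response in HepaRG cells: 48 h chemical exposure, 0.5% DMSO vehicle, top dose 100 uM. Normalized qRT-PCR mRNA readout with bidirectional fitting relative to DMSO.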
# [2] = read-out: Forkhead box O3 (FOXO3), FOXO3 (gene 2309); assay: LTEA_HepaRG_FOXO3: Life Technologies and Expression Analysis (LTEA) Assay for Forkhead box O3 (FOXO3) using HepaRG (AID 2283459)
# Summary of the method: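 Gene-expression endpoint: FOXO3 transcript level by qRT-PCR in HepaRG cultures treated 48 h with chemicals up to 100 uM (half-log, 0.5% DMSO vehicle).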
# [3] = read-out: ABC Transporter (ABCB1), ABCB1 (gene 5243); assay: LTEA_HepaRG_ABCB1: Life Technologies and Expression Analysis (LTEA) Assay for ABC Transporter (ABCB1) using HepaRG (AID 2283460)
# Summary of the method: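 Human liver HepaRG line treated 48 h with up to 100 uM compound (eight half-log points, 0.5% DMSO); ABCB1 mRNA change fitted bidirectionally against DMSO controls.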
# [4] = read-out: growth arrest and DNA damage 45 (GADD45B), GADD45B (gene 4616); assay: LTEA_HepaRG_GADD45B: Life Technologies and Expression Analysis (LTEA) Assay for growth arrest and DNA damage 45 (GADD45B) using HepaRG (AID 2283461)
# Summary of the method: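 Values are bidirectional concentration-response fits against 0.5% DMSO controls. Underlying data: qRT-PCR mRNA levels in human HepaRG liver cells treated 48 h in serum-free induction medium, eight concentrations topping at 100 uM.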
# [5] = read-out: ABC Transporter (ABCC3), ABCC3 (gene 8714); assay: LTEA_HepaRG_ABCC3: Life Technologies and Expression Analysis (LTEA) Assay for ABC Transporter (ABCC3) using HepaRG (AID 2283462)
# Summary of the method: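 Differentiated HepaRG liver cells receive test chemicals at eight concentrations (max 100 uM) for 48 h. Expression of ABCC3 is quantified by qRT-PCR against ACTB, GAPDH and POLR2A, and activity is fitted in both directions against the DMSO control.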
# [6] = read-out: ABC Transporter (ABCB11), ABCB11 (gene 8647); assay: LTEA_HepaRG_ABCB11: Life Technologies and Expression Analysis (LTEA) Assay for ABC Transporter (ABCB11) using HepaRG (AID 2283463)
# Summary of the method: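 Using HepaRG cultures held in 0.5% DMSO, chemicals were tested at half-log dilutions from 100 uM for 48 h. Induction or suppression of ABCB11 mRNA, normalized to ACTB, GAPDH and POLR2A, was fitted bidirectionally against vehicle.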
# [7] = read-out: ABC Transporter (ABCC2), ABCC2 (gene 1244); assay: LTEA_HepaRG_ABCC2: Life Technologies and Expression Analysis (LTEA) Assay for ABC Transporter (ABCC2) using HepaRG (AID 2283464)
# Summary of the method: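 Gene expression of ABCC2 was determined by qRT-PCR in HepaRG cells exposed 48 h to chemicals (highest 100 uM, half-log dilutions). Activity was fitted in both directions relative to 0.5% DMSO vehicle.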
# [8] = read-out: Broad substrate specificity ATP-binding cassette transporter ABCG2 (Homo sapiens) (UniProt Q9UNQ0); assay: LTEA_HepaRG_ABCG2: Life Technologies and Expression Analysis (LTEA) Assay for ABC Transporter (ABCG2) using HepaRG (AID 2283465)
# Summary of the method: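 Gene expression of ABCG2 in HepaRG liver cells is quantified by qRT-PCR following 48 h exposure across an eight-point series topping at 100 uM. Values come from bidirectional fitting relative to DMSO vehicle.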
# [9] = read-out: ATP-citrate lyase (ACLY), ACLY (gene 47); assay: LTEA_HepaRG_ACLY: Life Technologies and Expression Analysis (LTEA) Assay for ATP-citrate lyase (ACLY) using HepaRG (AID 2283466)
# Summary of the method: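 ACLY expression changes in human HepaRG liver cells are quantified by qRT-PCR after 48 h exposure to test chemicals (maximum 100 uM, half-log steps). Values are fitted in both directions relative to 0.5% DMSO vehicle.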
# [10] = read-out: Peroxisomal acyl-coenzyme A oxidase 1 (ACOX1) gene, ACOX1 (gene 51); assay: LTEA_HepaRG_ACOX1: Life Technologies and Expression Analysis (LTEA) Assay for Peroxisomal acyl-coenzyme A oxidase 1 (ACOX1) gene using HepaRG (AID 2283467)
# Summary of the method: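 Human HepaRG hepatic cultures, 48 h treatment with test chemicals up to 100 uM. ACOX1 expression read by qRT-PCR relative to 0.5% DMSO vehicle.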
# [11] = read-out: Alkaline Phosphatase, Placental (ALPP) gene, ALPP (gene 250); assay: LTEA_HepaRG_ALPP: Life Technologies and Expression Analysis (LTEA) Assay for Alkaline Phosphatase, Placental (ALPP) gene using HepaRG (AID 2283468);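 for AC50: ALPP transcript by TaqMan qRT-PCR normalized to ACTB GAPDH and POLR2A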
# Summary of the method: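 Expression of ALPP was quantified by qRT-PCR against three housekeeping genes in human HepaRG cultures treated for 48 h with an eight-point concentration series up to 100 uM. Activity in either direction was fitted relative to 0.5% DMSO.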
# [12] = read-out: Bcl-2 (BAD) gene, BAD (gene 572); assay: LTEA_HepaRG_BAD: Life Technologies and Expression Analysis (LTEA) Assay for Bcl-2 (BAD) gene using HepaRG (AID 2283469)
# Summary of the method: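 Activity values reflect up- or down-regulation of BAD mRNA in human HepaRG hepatic cells treated 48 h in serum-free medium, with eight-point half-log dosing capped at 100 uM and 0.5% DMSO vehicle.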
# [13] = read-out: Bcl-2 (BAX) gene, BAX (gene 581); assay: LTEA_HepaRG_BAX: Life Technologies and Expression Analysis (LTEA) Assay for Bcl-2 (BAX) gene using HepaRG (AID 2283470)
# Summary of the method: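 Human HepaRG cells treated in duplicate for 48 h across eight concentrations (max 100 uM, 0.5% DMSO); BAX expression measured by qRT-PCR.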
# [14] = read-out: adenosine kinase (ADK) gene, ADK (gene 132); assay: LTEA_HepaRG_ADK: Life Technologies and Expression Analysis (LTEA) Assay for adenosine kinase (ADK) gene using HepaRG (AID 2283471)
# Summary of the method: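 Following 48 h exposure of HepaRG cells in 0.5% DMSO (top concentration 100 uM, duplicate wells), ADK mRNA induction or suppression was measured by qRT-PCR, normalised to ACTB/GAPDH/POLR2A, and fitted bidirectionally relative to vehicle.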
# [15] = read-out: BCL2L11 (gene 10018); assay: LTEA_HepaRG_BCL2L11: Life Technologies and Expression Analysis (LTEA) Assay for Bcl-2 (BCL2L11) gene using HepaRG (AID 2283473)
# Summary of the method: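 Cells were plated, cultured 48 h, switched to serum-free induction medium, then dosed in duplicate for 48 h at eight half-log concentrations up to 100 uM. Lysates underwent RNA isolation and TaqMan qRT-PCR; gain or loss versus DMSO was fitted.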
# [16] = read-out: Apolipoprotein A-V (APOA5) gene, APOA5 (gene 116519); assay: LTEA_HepaRG_APOA5: Life Technologies and Expression Analysis (LTEA) Assay for Apolipoprotein A-V (APOA5) gene using HepaRG (AID 2283474)
# Summary of the method: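 Human liver HepaRG cells are treated 48 h with test chemicals (100 uM top, half-log dilutions, 0.5% DMSO). APOA5 mRNA induction or loss is measured by qRT-PCR relative to vehicle.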
# [17] = read-out: Apoptosis regulator Bcl-2 (Homo sapiens) (UniProt P10415); assay: LTEA_HepaRG_BCL2: Life Technologies and Expression Analysis (LTEA) Assay for Bcl-2 gene using HepaRG (AID 2283475);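 note: BCL2 transcript by TaqMan qRT-PCR normalised to ACTB GAPDH and POLR2A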
# Summary of the method: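 Each chemical was tested in duplicate on HepaRG cultures held in serum-free induction medium for 48 h, highest concentration 100 uM with half-log dilutions. Transcript levels came from multiplexed qRT-PCR, normalised to housekeeping genes; activity was scored in either direction relative to DMSO.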
# [18] = read-out: Bcl-2 (BID) gene, BID (gene 637); assay: LTEA_HepaRG_BID: Life Technologies and Expression Analysis (LTEA) Assay for Bcl-2 (BID) gene using HepaRG (AID 2283476)
# Summary of the method: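 Assay used HepaRG hepatic cells treated 48 h in serum-free medium with half-log dilutions from 100 uM. Endpoint: BID mRNA, qRT-PCR, normalized to ACTB/GAPDH/POLR2A.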
# [19] = read-out: Caspase-3 (Homo sapiens) (UniProt P42574); assay: LTEA_HepaRG_CASP3: Life Technologies and Expression Analysis (LTEA) Assay for cysteine-aspartic acid protease (CASP3) using HepaRG (AID 2283477)
# Summary of the method: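 In HepaRG liver cells dosed for 48 h at up to 100 uM (eight-point, duplicate), CASP3 expression changes are scored by qRT-PCR. Activity is fitted in both directions with 0.5% DMSO as baseline.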
# [20] = read-out: Alpha-fetoprotein (AFP) gene, AFP (gene 174); assay: LTEA_HepaRG_AFP: Life Technologies and Expression Analysis (LTEA) Assay for Alpha-fetoprotein (AFP) gene using HepaRG (AID 2283472);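 for AC50: AFP transcript by TaqMan qRT-PCR normalized to ACTB GAPDH and POLR2A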
# Summary of the method: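 Measures AFP mRNA change in HepaRG after 48 h chemical exposure (8 half-log concentrations, highest 100 uM, 0.5% DMSO). Fold change relative to DMSO, fitted in both directions.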
# Caspase-3 (Homo sapiens), sequence (P42574 whole entry, looked up): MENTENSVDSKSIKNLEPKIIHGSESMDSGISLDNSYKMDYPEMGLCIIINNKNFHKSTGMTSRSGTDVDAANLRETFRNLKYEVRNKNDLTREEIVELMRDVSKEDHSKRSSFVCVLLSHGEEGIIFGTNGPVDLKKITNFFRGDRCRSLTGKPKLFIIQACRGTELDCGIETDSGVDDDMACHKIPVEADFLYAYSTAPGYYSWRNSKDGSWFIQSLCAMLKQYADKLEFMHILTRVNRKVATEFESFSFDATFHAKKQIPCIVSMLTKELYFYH
# Apoptosis regulator Bcl-2 (Homo sapiens), sequence (P10415 whole entry, looked up): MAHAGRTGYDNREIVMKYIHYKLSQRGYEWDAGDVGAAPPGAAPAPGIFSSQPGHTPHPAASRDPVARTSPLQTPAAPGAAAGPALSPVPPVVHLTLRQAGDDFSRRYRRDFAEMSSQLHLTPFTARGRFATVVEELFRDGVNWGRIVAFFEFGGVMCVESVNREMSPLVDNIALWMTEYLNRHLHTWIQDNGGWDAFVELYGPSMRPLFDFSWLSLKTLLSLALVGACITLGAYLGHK
# Broad substrate specificity ATP-binding cassette transporter ABCG2 (Homo sapiens), sequence (Q9UNQ0 whole entry, looked up): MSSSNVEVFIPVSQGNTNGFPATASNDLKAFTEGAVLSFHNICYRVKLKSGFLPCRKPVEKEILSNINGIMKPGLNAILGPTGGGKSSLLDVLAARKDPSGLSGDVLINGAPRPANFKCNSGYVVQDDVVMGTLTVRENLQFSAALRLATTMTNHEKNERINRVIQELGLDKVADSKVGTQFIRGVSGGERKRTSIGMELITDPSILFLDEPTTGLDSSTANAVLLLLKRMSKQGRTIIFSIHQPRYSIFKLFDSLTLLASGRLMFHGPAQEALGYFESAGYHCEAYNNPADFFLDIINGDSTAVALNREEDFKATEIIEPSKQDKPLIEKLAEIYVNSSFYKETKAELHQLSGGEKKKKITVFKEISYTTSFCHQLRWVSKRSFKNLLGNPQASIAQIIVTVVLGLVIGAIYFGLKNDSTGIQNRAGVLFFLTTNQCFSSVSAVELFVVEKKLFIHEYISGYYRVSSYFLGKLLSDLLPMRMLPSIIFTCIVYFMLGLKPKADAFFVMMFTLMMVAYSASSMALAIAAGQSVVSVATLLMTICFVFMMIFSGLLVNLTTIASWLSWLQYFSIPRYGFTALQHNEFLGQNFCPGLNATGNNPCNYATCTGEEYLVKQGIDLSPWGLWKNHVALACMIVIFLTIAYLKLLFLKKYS
structure (smiles),measurement,setting,value
OC1CCC(C2CCCCC2)CC1 (stereo unspecified),outcome,[1],inactive
same,outcome,[2],inactive
same,outcome,[3],inactive
same,outcome,[4],inactive
same,outcome,[5],inactive
same,outcome,[6],inactive
same,outcome,[7],inactive
same,outcome,[8],inactive
same,outcome,[9],inactive
same,outcome,[10],inactive
same,outcome,[11],inactive
same,outcome,[12],inactive
same,outcome,[13],inactive
same,outcome,[14],inactive
same,outcome,[15],inactive
same,outcome,[16],inactive
same,outcome,[17],inactive
same,outcome,[18],inactive
same,outcome,[19],inactive
Cc1cc(CCN2CCN(c3nsc4ccccc34)CC2)cc2c1NC(=O)CC2(C)C,outcome,[1],inactive
same,outcome,[2],inactive
same,AC50,[3],79.8 µM (active)
same,outcome,[4],inactive
same,outcome,[5],inactive
same,AC50,[6],74.7 µM (active)
same,AC50,[7],85.1 µM (active)
same,AC50,[8],32 µM (active)
same,outcome,[9],inactive
same,AC50,[10],75.2 µM (active)
same,AC50,[11],50 µM (active)
same,outcome,[12],inactive
same,AC50,[13],93 µM (active)
same,outcome,[14],inactive
same,AC50,[20],72.6 µM (active)
same,outcome,[15],inactive
same,AC50,[16],75.9 µM (active)
same,AC50,[17],68.2 µM (active)
same,outcome,[18],inactive
same,outcome,[19],inactive
O=C(O)Cc1cc(I)c(Oc2cc(I)c(O)c(I)c2)c(I)c1,AC50,[1],50.2 µM (active)
same,AC50,[2],24.8 µM (active)
same,outcome,[3],inactive
same,AC50,[4],55.4 µM (active)
same,AC50,[5],52.4 µM (active)
same,AC50,[6],19.9 µM (active)
same,AC50,[7],57.7 µM (active)
same,AC50,[8],51.7 µM (active)
same,AC50,[9],56.3 µM (active)
same,AC50,[10],56.8 µM (active)
same,AC50,[11],13.6 µM (active)
same,outcome,[12],inactive
same,outcome,[13],inactive
same,AC50,[14],45.7 µM (active)
same,AC50,[20],37.5 µM (active)
same,outcome,[15],inactive
same,AC50,[16],57.7 µM (active)
same,AC50,[17],21.7 µM (active)
same,outcome,[18],inactive
same,outcome,[19],inactive
COCC(C)O (stereo unspecified),outcome,[1],inactive
same,outcome,[2],inactive
same,outcome,[3],inactive
same,outcome,[4],inactive
same,outcome,[5],inactive
same,outcome,[6],inactive
same,outcome,[7],inactive
same,outcome,[8],inactive
same,outcome,[9],inactive
same,outcome,[10],inactive
same,outcome,[11],inactive
same,outcome,[12],inactive
same,outcome,[13],inactive
same,outcome,[14],inactive
same,outcome,[15],inactive
same,outcome,[16],inactive
same,outcome,[17],inactive
same,outcome,[18],inactive
same,outcome,[19],inactive
CCCCOCCO,outcome,[1],inactive
same,outcome,[2],inactive
same,outcome,[3],inactive
same,outcome,[4],inactive
same,outcome,[5],inactive
same,outcome,[6],inactive
same,outcome,[7],inactive
same,outcome,[8],inactive
same,outcome,[9],inactive
same,outcome,[10],inactive
same,outcome,[11],inactive
same,outcome,[12],inactive
same,outcome,[13],inactive
same,outcome,[14],inactive
same,outcome,[15],inactive
same,outcome,[16],inactive
same,outcome,[17],inactive
same,outcome,[18],inactive
same,outcome,[19],inactive
CCCCCCC(=O)O,outcome,[1],inactive
same,outcome,[2],inactive
same,outcome,[3],inactive
same,outcome,[4],inactive
same,outcome,[5],inactive
same,outcome,[6],inactive
same,outcome,[7],inactive
same,outcome,[8],inactive
same,outcome,[9],inactive
same,outcome,[10],inactive
same,outcome,[11],inactive
same,outcome,[12],inactive
same,outcome,[13],inactive
same,outcome,[14],inactive
same,outcome,[20],inactive
same,outcome,[15],inactive
same,outcome,[16],inactive
same,outcome,[17],inactive
same,outcome,[18],inactive
same,outcome,[19],inactive
COc1ccc([N+](=O)[O-])cc1N,outcome,[1],inactive
same,outcome,[2],inactive
same,outcome,[3],inactive
same,outcome,[4],inactive
same,outcome,[5],inactive
same,outcome,[6],inactive
same,outcome,[7],inactive
same,outcome,[8],inactive
same,outcome,[9],inactive
same,outcome,[10],inactive
same,outcome,[11],inactive
same,outcome,[12],inactive
same,outcome,[13],inactive
same,outcome,[14],inactive
same,outcome,[15],inactive
same,outcome,[16],inactive
same,outcome,[17],inactive
same,outcome,[18],inactive
same,outcome,[19],inactive
